Results as given in PubChem BioAssay AID504725 (Broad Institute, 2011).
Entries with a potency or affinity are not part of this list.

These molecules were tested against KSHV LANA C-terminal domain (residues 932-1162) binding to LBS DNA (UniProt O40947) (assay: KSHV LANA DNA-binding disruption – biochemical, fluorescence polarization, cherry-picked samples, dose response (AID 504725)). Details: MBP-C-LANA / FAM-LBS DNA fluorescence polarization, percent change from plate compound-well median; series mostly up to 35 µM; activity change, negative = inhibition: at the top concentration; call rule not given here.

Activity change, negative = inhibition, inactive:
O=C(O)CCN1C(=O)/C(=C\c2ccc(-c3nc4ccccc4s3)o2)SC1=S -1.43%, COc1ccc(-c2cc(C(F)(F)F)n3ncc(C(=O)N4CCCCC4c4cccnc4)c3n2)cc1 (stereo not drawn) 1.27%, CS(=O)(=O)c1cccc(C(=O)Oc2ccccc2)c1 3.42%, COc1ccccc1N1CCN(S(=O)(=O)c2c(C)[nH]c(C)c2C(=O)N2CCCC2)CC1 -0.392%, O=C(O)c1cccc(-n2cccc2/C=C/[N+](=O)[O-])c1 -14.2%, Cc1cccc(N(Cc2ccccc2)C(=O)C2CCN(C(=O)c3ccccc3C)CC2)c1 -0.766%, COc1ccc(-c2cnc3n2CCCCC3)cc1 0.703%, Cc1ccc2cccc(OCC(=O)NCCC3=CCCCC3)c2n1 -1.65%, COc1ccc(CCNC(=O)CNC(=O)Cn2ccc3ccccc3c2=O)cc1OC 0.222%, COc1ccc(C)cc1NC(=O)C(OC(=O)c1cnccn1)c1ccccc1 (stereo not drawn) -8.66%, COC(=O)\C(C(C)=O)=C(/C=C/C=C/C=C/N(C)C)N(C)C 0.45%, Cc1c(N)cc(S(=O)(=O)O)cc1NC(=O)c1cccc([N+](=O)[O-])c1 -8.5%, NC(=O)C1(N2CCCCC2)CCN(Cc2ccc(Br)cc2)CC1 -5.04%, CCCCn1c(NS(=O)(=O)c2ccc(C)cc2)c(S(=O)(=O)c2ccccc2)c2nc3ccccc3nc21 -17.6%, CC(C(=O)Nc1ccccc1)N1C(=O)c2ccccc2C1=O (stereo not drawn) -1.14%, Oc1[nH]c2ccccc2c1N=Nc1ccccc1F 16.6%, CCOc1ccc(Nc2ccc(N)c(S(=O)(=O)O)c2)cc1 -15.9%, Cc1cccnc1NC1(C(F)(F)F)N=C2SCCN2C1=O (stereo not drawn) 1.44%, CC(Sc1ncccn1)C(=O)NNC(=O)c1cccc(Cl)c1 (stereo not drawn) -2.31%, COc1ccc(C(=O)N/N=C/c2ccc(OC)c(COc3ccccc3)c2)cc1 1.35%, COc1cccc(NC(=O)CN(C)CC(=O)NCc2ccco2)c1 -0.425%, O=C(O)CC1(CC(=O)NCc2ccncc2)CCCCC1 0.912%, CCN(c1ccc(C)cc1C)S(=O)(=O)c1nnc(NC(=O)c2ccco2)s1 -0.978%, O=C(/C=C\c1ccccc1)Oc1cccc2cccnc12 0.031%, Cc1ccc(NC(=O)CN2C(=O)N/C(=C/c3cc(C)n(-c4ccc(C(=O)O)cc4)c3C)C2=O)cc1 -8.71%, CCN(CC(=O)Nc1c(F)cccc1F)C(=O)CCCc1cccs1 -1.84%, C/C(=N/NC(=O)c1cc(O)c(O)c(O)c1)c1ccc([N+](=O)[O-])cc1 -9.97%, Nc1nc(C(F)(F)F)cc(=O)[nH]1 -6.46%, O=S(=O)(O)c1cc(O)c2cc(Nc3ccccc3)ccc2c1 -17.8%, COc1cc(NC(=O)c2ccc(CNc3c(N4CCCC4)c(=O)c3=O)cc2)cc(OC)c1OC 1.7%, COc1ccc(N=Nc2nc3ccc(Br)cc3n2C)cc1 -10.5%, O=C(O)c1ccccc1NS(=O)(=O)c1ccc(N/N=C/c2ccc(O)c(O)c2)c([N+](=O)[O-])c1 -16.6%, Cc1ccc(-c2nnn(CC(=O)NC3CCN(Cc4ccccc4)CC3)n2)cc1 -2.48%, CCCc1nc(SC)[nH]c(=O)c1C -1.44%, Cc1[nH][nH]c(=O)c1C(c1ccc(-c2ccc(Cl)c(C(=O)O)c2)o1)c1c(C)[nH][nH]c1=O -11.2%, CN(C)C(=O)c1ccc(NC(=O)COC(=O)C2(c3ccccc3)CCCC2)cc1 0.523%, CCn1c(=O)c(C(=O)NCCN2CCCCC2)c(O)c2ccccc21 2.06%, CCOC(=O)C1C2C=CC3(CN(c4cccc(Cl)c4)C(=O)C13)O2 (stereo not drawn) -3.47%
